For some assays here: Results with a measured potency or affinity are listed apart. Activity calls are given as the source filed them. Unless noted, no rule for the calls is given here.
Key:
[1] = antimalarial activity against Dd2 strain (AID 2302;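 active = growth inhibition above 50% at the single 2 µM test dose, taken to imply half-maximal potency below 2 µM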;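 also: 0% = DMSO untreated growth and 100% = chloroquine plus artemisinin killed control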); details: P. falciparum Dd2 in RBCs, LDH growth readout, 72 h; at 2 µM; active compounds read high
[2] = HepG2 cytotoxicity, primary screen, cytotoxicity control for P. falciparum antimalarial project, cell-based, ATP luminescence (AID 2303;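 active = inhibition above 50%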;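 also: 0% = DMSO wells and 100% = digitonin-killed cells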); details: HepG2 viability, 24-48 h, at 10 µM, active compounds read high
[3] = target: L-lactate dehydrogenase (Plasmodium falciparum (isolate CDC / Honduras)) (UniProt Q27743); assay: PfLDH activity inhibition – cell lysate, 3D7 strain, counter-screen for P. falciparum growth inhibition project (AID 2304);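 also: 0% = vehicle and 100% = reference inhibitor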; details: P. falciparum 3D7 crude extract, LDH APAD/NBT absorbance; at 2 µM; active compounds read high
[4] = inhibition of 3D7 malaria parasite growth – strain 3D7 (AID 2306);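 also: 0% = DMSO wells and 100% = chloroquine plus artemisinin control wells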; details: P. falciparum 3D7 erythrocytic growth, LDH absorbance, 72 h; at 2 µM; active compounds read high
[5] = target: Calcium-dependent protein kinase 1 (Plasmodium falciparum (isolate 3D7)) (UniProt P62344); assay: PfCDPK1 kinase inhibitors, biochemical, TCAMS library (AID 1159585; cut-off not given, nearly all actives have IC50 up to about 0.98 µM;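 also: inhibitors leave more ATP so luminescence rises with inhibition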); details: recombinant PfCDPK1, Kinase-Glo ATP depletion luminescence
[6] = target: Plasmodium falciparum protein kinase 6 (PK6, PF3D7_1337100) (UniProt Q8IDW1); assay: PfPK6 kinase inhibitors, biochemical, TCAMS library (AID 1159586); details: recombinant PfPK6, Kinase-Glo ATP depletion luminescence
[7] = target: Protein kinase 7 (PK7), Plasmodium falciparum 3D7 (PF3D7_0213400) (UniProt Q7YTF7); assay: inhibition of Plasmodium PK7 catalytic activity – biochemical, TCAMS antimalarial set, Kinase-Glo luminescence (AID 1159587); details: recombinant PfPK7, Kinase-Glo ATP depletion luminescence
[8] = target: Calcium-dependent protein kinase 4 (Plasmodium falciparum (isolate 3D7)) (UniProt Q8IBS5); assay: PfCDPK4 kinase inhibitors, biochemical, TCAMS library (AID 1159588; cut-off not given, nearly all actives have IC50 up to about 0.91 µM); details: recombinant PfCDPK4, Kinase-Glo ATP depletion luminescence
Sequence of Calcium-dependent protein kinase 4 (Plasmodium falciparum (isolate 3D7)) (Q8IBS5 whole entry, looked up): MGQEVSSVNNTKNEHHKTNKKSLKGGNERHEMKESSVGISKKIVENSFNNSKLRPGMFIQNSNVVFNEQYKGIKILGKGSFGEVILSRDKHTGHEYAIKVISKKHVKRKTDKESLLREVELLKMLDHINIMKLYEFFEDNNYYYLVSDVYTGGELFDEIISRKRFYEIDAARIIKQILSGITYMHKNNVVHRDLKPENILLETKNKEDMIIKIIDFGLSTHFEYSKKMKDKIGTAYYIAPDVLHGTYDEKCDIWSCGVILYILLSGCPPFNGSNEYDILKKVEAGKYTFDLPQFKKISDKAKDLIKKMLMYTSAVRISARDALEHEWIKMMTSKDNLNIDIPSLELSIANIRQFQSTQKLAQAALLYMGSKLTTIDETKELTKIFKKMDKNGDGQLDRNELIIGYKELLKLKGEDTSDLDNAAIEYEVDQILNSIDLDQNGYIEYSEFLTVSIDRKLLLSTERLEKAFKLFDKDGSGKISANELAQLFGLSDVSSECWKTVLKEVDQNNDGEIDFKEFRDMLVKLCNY

Sequence of L-lactate dehydrogenase (Plasmodium falciparum (isolate CDC / Honduras)) (Q27743 whole entry, looked up): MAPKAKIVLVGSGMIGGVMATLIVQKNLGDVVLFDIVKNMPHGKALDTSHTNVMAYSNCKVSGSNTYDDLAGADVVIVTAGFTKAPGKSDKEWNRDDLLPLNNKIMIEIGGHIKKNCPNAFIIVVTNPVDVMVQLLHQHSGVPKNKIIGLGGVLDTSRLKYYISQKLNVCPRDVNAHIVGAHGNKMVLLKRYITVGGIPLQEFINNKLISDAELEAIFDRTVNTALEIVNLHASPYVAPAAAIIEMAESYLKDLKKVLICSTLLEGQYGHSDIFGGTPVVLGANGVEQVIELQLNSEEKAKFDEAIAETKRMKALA
Sequence of Protein kinase 7 (PK7), Plasmodium falciparum 3D7 (PF3D7_0213400) (Q7YTF7 1-343): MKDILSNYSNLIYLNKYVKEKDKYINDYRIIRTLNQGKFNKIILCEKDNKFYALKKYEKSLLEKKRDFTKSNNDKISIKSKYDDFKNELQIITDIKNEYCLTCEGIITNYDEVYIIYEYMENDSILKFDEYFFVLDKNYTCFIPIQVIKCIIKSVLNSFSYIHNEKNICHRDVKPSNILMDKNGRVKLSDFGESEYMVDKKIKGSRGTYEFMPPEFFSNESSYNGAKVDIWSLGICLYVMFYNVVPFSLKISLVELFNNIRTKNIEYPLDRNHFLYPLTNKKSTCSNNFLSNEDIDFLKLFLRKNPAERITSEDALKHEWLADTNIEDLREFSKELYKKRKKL
Sequence of Calcium-dependent protein kinase 1 (Plasmodium falciparum (isolate 3D7)) (P62344 whole entry, looked up): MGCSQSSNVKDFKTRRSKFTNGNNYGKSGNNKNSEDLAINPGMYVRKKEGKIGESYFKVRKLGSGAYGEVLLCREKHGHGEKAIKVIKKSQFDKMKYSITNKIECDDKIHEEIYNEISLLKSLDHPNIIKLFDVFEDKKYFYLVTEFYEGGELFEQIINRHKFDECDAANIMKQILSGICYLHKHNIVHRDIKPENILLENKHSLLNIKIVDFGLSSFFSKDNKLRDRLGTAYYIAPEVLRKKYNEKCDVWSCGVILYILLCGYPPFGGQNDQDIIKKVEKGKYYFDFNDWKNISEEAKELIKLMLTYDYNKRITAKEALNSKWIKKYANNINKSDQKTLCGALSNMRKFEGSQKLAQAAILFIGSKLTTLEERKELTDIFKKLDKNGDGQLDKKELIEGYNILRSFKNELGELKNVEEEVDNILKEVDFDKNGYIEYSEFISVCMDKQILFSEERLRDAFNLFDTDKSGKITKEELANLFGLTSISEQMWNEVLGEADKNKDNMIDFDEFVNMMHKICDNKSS
Sequence of Plasmodium falciparum protein kinase 6 (PK6, PF3D7_1337100) (Q8IDW1 1-305): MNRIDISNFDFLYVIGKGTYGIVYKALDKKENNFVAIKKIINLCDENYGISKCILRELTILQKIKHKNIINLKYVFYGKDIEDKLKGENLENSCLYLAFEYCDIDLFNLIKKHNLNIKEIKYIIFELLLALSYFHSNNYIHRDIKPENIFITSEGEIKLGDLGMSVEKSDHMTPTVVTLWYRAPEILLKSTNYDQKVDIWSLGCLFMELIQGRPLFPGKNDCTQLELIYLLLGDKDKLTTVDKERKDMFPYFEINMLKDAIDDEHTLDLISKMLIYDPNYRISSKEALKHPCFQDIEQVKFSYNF

CCCc1cc(N2CCC(N(CC)CC)C2)nc(Nc2ccc(OC)cc2)n1 (stereo not given)
inactive: growth inhibition [1] 4% | inhibition [2] 9% | inhibition [3] 4% | outcome [5] | outcome [6] | outcome [7] | outcome [8]
active: growth inhibition [4] 90%

Cc1nc(Nc2ccc(F)cc2)nc(N2CCc3cc(O)ccc3C2C)c1C (stereo not given)
inactive: inhibition [2] -5% | inhibition [3] -6% | outcome [5] | outcome [6] | outcome [7] | outcome [8]
active: growth inhibition [1] 97% | growth inhibition [4] 99%

Fc1ccc2nc(-c3cccc(-c4cccc(CNCc5cnn(-c6ccccc6)n5)c4)c3)[nH]c2c1
inactive: inhibition [2] 18% | inhibition [3] 4% | outcome [5] | outcome [6] | outcome [7] | outcome [8]
active: growth inhibition [1] 57% | growth inhibition [4] 91%

COc1ccc2c(NN=CC=Cc3ccccc3)cc(C)nc2c1
inactive: inhibition [2] 18% | inhibition [3] 2% | outcome [5] | outcome [6] | outcome [7] | outcome [8]
active: growth inhibition [1] 56% | growth inhibition [4] 99%

c1ccc2c(CNc3nc(NCC4CCCCC4)nc4nc[nH]c34)cccc2c1
inactive: growth inhibition [1] 44% | inhibition [2] -2% | inhibition [3] -2% | outcome [5] | outcome [6] | outcome [7] | outcome [8]
active: growth inhibition [4] 89%

COCCN1CCC(N(Cc2ccc(-c3ccc(OC(F)(F)F)cc3)cc2)C(=O)Cn2c(CCc3cccc(F)c3F)cc(=O)c3ccccc32)CC1
active: growth inhibition [1] 92% | inhibition [2] 100% | growth inhibition [4] 96%
inactive: inhibition [3] -10% | outcome [5] | outcome [6] | outcome [7] | outcome [8]

Cc1cccc2[nH]c(-c3ccc(-c4ccc(NC(=O)c5cncn5C)cc4)s3)nc12
inactive: growth inhibition [1] 30% | inhibition [2] 49% | inhibition [3] 4% | outcome [5] | outcome [6] | outcome [7] | outcome [8]
active: growth inhibition [4] 102%

O=C(c1cc(C(=O)Nc2ccc(F)cc2)c(=O)n(-c2ccc(F)cc2)c1)c1cc(Cl)ccc1O
inactive: inhibition [2] 13% | inhibition [3] -4% | outcome [5] | outcome [6] | outcome [7] | outcome [8]
active: growth inhibition [1] 98% | growth inhibition [4] 101%

NCc1ccc(-c2ccc3c(N)nccc3c2)cc1
active: growth inhibition [1] 92% | growth inhibition [4] 100%
inactive: inhibition [2] 28% | inhibition [3] 0% | outcome [5] | outcome [6] | outcome [7] | outcome [8]

CNCCNCc1cccc(-c2ccc(-c3nc4ccccc4[nH]3)cc2)c1
active: growth inhibition [4] 99%
inactive: growth inhibition [1] 27% | inhibition [2] 13% | inhibition [3] -6% | outcome [5] | outcome [6] | outcome [7] | outcome [8]

O=C(NCC1CCC(CNCCc2ccccc2)CC1)Nc1ccc(Cl)c(Cl)c1 (stereo not given)
inactive: growth inhibition [1] -3% | inhibition [2] 24% | inhibition [3] -1% | outcome [5] | outcome [6] | outcome [7] | outcome [8]
active: growth inhibition [4] 96%

Cc1nnsc1C(=O)Nc1cccc(-c2cccc(-c3nc4c(C)cccc4[nH]3)c2)c1
inactive: inhibition [2] 22% | inhibition [3] 4% | outcome [5] | outcome [6] | outcome [7] | outcome [8]
active: growth inhibition [1] 80% | growth inhibition [4] 99%

CC(=O)NCCCCC1NC2(C(=O)N(Cc3ccc(C(C)(C)C)cc3)c3ccccc32)C2C(=O)N(C3CCCCC3)C(=O)C12 (stereo not given)
active: growth inhibition [1] 71% | growth inhibition [4] 91%
inactive: inhibition [2] -2% | inhibition [3] -3% | outcome [5] | outcome [6] | outcome [7] | outcome [8]

CO/C(=C\C=C\c1cc2cc(Cl)c(Cl)cc2[nH]1)C(=O)NC1C[C@H]2CCC[C@@H](C1)N2C (stereo not given in full)
active: growth inhibition [1] 51% | growth inhibition [4] 93%
inactive: inhibition [2] 42% | inhibition [3] -2% | outcome [5] | outcome [6] | outcome [7] | outcome [8]

COc1ccc(CCNc2nc(SCc3ccccc3Cl)nc3ccccc23)cc1OC
inactive: growth inhibition [1] 2% | inhibition [2] 27% | inhibition [3] 0% | outcome [5] | outcome [6] | outcome [7] | outcome [8]
active: growth inhibition [4] 94%

COc1ccc2[nH]cc(C3CCN(CCCCCNC(=O)c4ccc(-c5ccccc5)cc4)CC3)c2c1
inactive: growth inhibition [1] 16% | inhibition [3] -8% | outcome [5] | outcome [6] | outcome [7] | outcome [8]
active: inhibition [2] 50% | growth inhibition [4] 96%

Cc1cc(N[C@@H](Cc2ccccc2)C(=O)NCCOc2ccccc2)nc(NCCc2cccs2)n1
active: growth inhibition [4] 95%
inactive: growth inhibition [1] 32% | inhibition [2] 8% | inhibition [3] 0% | outcome [5] | outcome [6] | outcome [7] | outcome [8]

Nc1nc(N)c2c(ccc3nn(S(=O)(=O)N4CCCC4)cc32)n1
active: inhibition [2] 69% | growth inhibition [4] 95%
inactive: growth inhibition [1] 0% | inhibition [3] 9% | outcome [5] | outcome [6] | outcome [7] | outcome [8]

N#Cc1cccc(CN2CCCN(Cc3ccc(C(=O)Nc4ccc(Cl)cc4)cc3)CC2)c1
active: growth inhibition [4] 98%
inactive: growth inhibition [1] 21% | inhibition [2] 48% | inhibition [3] 1% | outcome [5] | outcome [6] | outcome [7] | outcome [8]

O=C(N[C@@H](CC1CCCCC1)C(=O)NC1CCCc2ccccc21)c1ccc(O)c(-c2cccc(C(F)(F)F)c2)c1 (stereo not given in full)
inactive: inhibition [2] -4% | inhibition [3] 5% | outcome [5] | outcome [6] | outcome [7] | outcome [8]
active: growth inhibition [1] 99% | growth inhibition [4] 100%

Cc1cccc2[nH]c(-c3ccc(-c4cccc(CN5CCCC5CN)c4)cc3)nc12 (stereo not given)
active: growth inhibition [4] 91%
inactive: growth inhibition [1] 32% | inhibition [2] 7% | inhibition [3] 3% | outcome [5] | outcome [6] | outcome [7] | outcome [8]

NC(N)=NN=CC(=O)Nc1ccc(Cl)c(C(F)(F)F)c1
inactive: growth inhibition [1] 0% | inhibition [2] -6% | inhibition [3] 0% | outcome [5] | outcome [6] | outcome [7] | outcome [8]
active: growth inhibition [4] 100%

Cc1cc(C(=O)CN2C(=O)NC3(CCOc4ccccc43)C2=O)c(C)n1Cc1ccco1 (stereo not given)
inactive: growth inhibition [1] 42% | inhibition [2] 13% | inhibition [3] 5% | outcome [5] | outcome [6] | outcome [7] | outcome [8]
active: growth inhibition [4] 93%

c1ccc(CN2CCC(NCc3ccccc3-c3ccc(CNCc4ccc5c(c4)OCO5)cc3)CC2)cc1
active: growth inhibition [4] 102%
inactive: growth inhibition [1] 49% | inhibition [2] 26% | inhibition [3] 3% | outcome [5] | outcome [6] | outcome [7] | outcome [8]

CN(C)c1ccc(-c2ccc(C(=O)NC3CCN(Cc4cccc(C(F)(F)F)c4)CC3)s2)cc1
inactive: inhibition [2] 35% | inhibition [3] 0% | outcome [5] | outcome [6] | outcome [7] | outcome [8]
active: growth inhibition [1] 77% | growth inhibition [4] 96%

Oc1ccc(CCCNc2nc(NCc3ccccc3-c3ccccc3)nc(NC3CCNCC3)n2)cc1
inactive: growth inhibition [1] 2% | inhibition [2] -1% | inhibition [3] 6% | outcome [5] | outcome [6] | outcome [7] | outcome [8]
active: growth inhibition [4] 97%

CC(O)C1CCCCN1C(=O)c1cccc(-c2ccc(-c3nc4ccc(F)cc4[nH]3)cc2)c1 (stereo not given)
inactive: inhibition [2] 46% | inhibition [3] -6% | outcome [5] | outcome [6] | outcome [7] | outcome [8]
active: growth inhibition [1] 99% | growth inhibition [4] 101%

CCCCCN1CCCN(Cc2cccc(NC(=O)c3ccc(-c4ccccc4)cc3)c2)CC1
inactive: growth inhibition [1] 15% | inhibition [2] 23% | inhibition [3] 6% | outcome [5] | outcome [6] | outcome [7] | outcome [8]
active: growth inhibition [4] 95%

Cn1ccnc1CNC(=O)c1ccc(-c2ccc(-c3nc4ccc(C(F)(F)F)cc4[nH]3)s2)cc1
inactive: growth inhibition [1] 43% | inhibition [2] 40% | inhibition [3] 3% | outcome [5] | outcome [6] | outcome [7] | outcome [8]
active: growth inhibition [4] 101%

N#Cc1ccc2c(c1)CN(CCCCNC(=O)c1ccc(-c3ccccc3)cc1)CC2
inactive: growth inhibition [1] 10% | inhibition [2] -9% | inhibition [3] -1% | outcome [5] | outcome [6] | outcome [7] | outcome [8]
active: growth inhibition [4] 96%

CC(C)[C@H](NC(=O)c1ccc(O)c(-c2cccc(C(F)(F)F)c2)c1)C(=O)NCCN1CCCCC1
inactive: growth inhibition [1] 29% | inhibition [2] 3% | inhibition [3] 2% | outcome [5] | outcome [6] | outcome [7] | outcome [8]
active: growth inhibition [4] 99%

O=C(Nc1ccc(C(F)(F)F)cc1)NC1CCN(c2ccnc3cc(Cl)ccc23)C1 (stereo not given)
inactive: inhibition [2] 20% | inhibition [3] -2% | outcome [5] | outcome [6] | outcome [7] | outcome [8]
active: growth inhibition [1] 99% | growth inhibition [4] 102%

CN1CCN(Cc2c(O)ccc3c(=O)c(Oc4ccc(C(C)(C)C)cc4)c(C(F)(F)F)oc23)CC1
active: growth inhibition [1] 88% | growth inhibition [4] 99%
inactive: inhibition [2] -13% | inhibition [3] 4% | outcome [5] | outcome [6] | outcome [7] | outcome [8]

COc1ccc(NC(=O)c2c(NC(=O)c3cccs3)sc3c2CCCC3)cc1
active: growth inhibition [4] 97%
inactive: growth inhibition [1] 4% | inhibition [2] 4% | inhibition [3] 1% | outcome [5] | outcome [6] | outcome [7] | outcome [8]

CC(=O)c1cccc(NC(=O)C2c3ccccc3C(=O)N(CC(C)C)C2c2cccs2)c1 (stereo not given)
inactive: inhibition [2] 11% | inhibition [3] -2% | outcome [5] | outcome [6] | outcome [7] | outcome [8]
active: growth inhibition [1] 100% | growth inhibition [4] 100%

O=C(NCc1cccc(OC(F)(F)F)c1)c1cnc2c(c1)nc(-c1cnc(-c3ccccc3)[nH]1)n2CCc1cnc[nH]1
inactive: growth inhibition [1] 47% | inhibition [2] 0% | inhibition [3] -10% | outcome [5] | outcome [6] | outcome [7] | outcome [8]
active: growth inhibition [4] 99%

O=C(NCc1cccc(C(F)(F)F)c1)c1ccc(CNC(=O)c2ccc(O)c(-c3ccc(Cl)c(Cl)c3)c2)cc1
inactive: growth inhibition [1] 15% | inhibition [2] 7% | inhibition [3] 2% | outcome [5] | outcome [6] | outcome [7] | outcome [8]
active: growth inhibition [4] 92%

O=C(Nc1ccc2c(c1)OCO2)NC1CCN(c2ccnc(NCc3ccc(F)cc3)n2)CC1
inactive: growth inhibition [1] 15% | inhibition [2] 33% | inhibition [3] 3% | outcome [5] | outcome [6] | outcome [7] | outcome [8]
active: growth inhibition [4] 88%

CN1CCN(c2nc(NCCc3ccc(O)cc3)nc(NCc3ccccc3-c3ccc(C(F)(F)F)cc3)n2)CC1
inactive: inhibition [2] 35% | inhibition [3] 6% | outcome [5] | outcome [6] | outcome [7] | outcome [8]
active: growth inhibition [1] 82% | growth inhibition [4] 90%

O=C(C=Cc1ccc(Cl)c(Cl)c1)NCCCCCN1CCC(CCNS(=O)(=O)c2ccc(Br)cc2)CC1
active: inhibition [2] 58% | growth inhibition [4] 91%
inactive: growth inhibition [1] -1% | inhibition [3] 5% | outcome [5] | outcome [6] | outcome [7] | outcome [8]

Source: PubChem BioAssay
